Reference: PubChem BioAssay AID1159580 (chemical genetic matrix, 2015)
Screen size: about 5,500 compounds; about 2,000 (36%) were called active. About 18% were inconclusive and are not listed. Cut-off read from the data, not from the text of the source: active = normalized growth mostly below about 0.91 (no sharp cut-off); inconclusive = no clear call, values can overlap the other calls; inactive = mostly above about 0.92. This is one part of the list.

Test: chemical genetic growth profiling, strain panel (AID 1159580);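 note: tested at 20 µM; growth read once vehicle control cultures reached saturation at 30 °C; 1 = growth at the plate median or of vehicle wells; lower values mean less growth of the strain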
Conditions: growth OD

Measured: normalized growth

CCC1(CC)C(=O)C=CNC1=O
inactive: S. cerevisiae deletion strains, locus YJR066W, strain TOR1, stronger effect = lower value 0.961 | S. cerevisiae deletion strains, locus YKL009W, strain mrt4, stronger effect = lower value 1 | S. cerevisiae deletion strains, locus YKL068W, stronger effect = lower value 1 | S. cerevisiae deletion strains, locus YKL085W, strain MDH1 (second series), stronger effect = lower value 1 | S. cerevisiae deletion strains, locus YKL085W, strain MDH1, stronger effect = lower value 1 | S. cerevisiae deletion strains, locus YKL160W, strain elf1, stronger effect = lower value 0.992 | S. cerevisiae deletion strains, locus YKL190W, strain CNB1, stronger effect = lower value 1 | S. cerevisiae deletion strains, locus YKR001C, strain vps1, stronger effect = lower value 0.983 | S. cerevisiae deletion strains, locus YKR026C, strain gcn3, stronger effect = lower value 0.97 | S. cerevisiae deletion strains, locus YKR091W, strain srl3, stronger effect = lower value 1 | S. cerevisiae deletion strains, locus YLL001W, strain dnm1, stronger effect = lower value 0.985 | S. cerevisiae deletion strains, locus YLL026W, stronger effect = lower value 0.99 | S. cerevisiae deletion strains, locus YLL041C, strain sdh2, stronger effect = lower value 0.985 | S. cerevisiae deletion strains, locus YLR027C, strain aat2, stronger effect = lower value 0.996 | S. cerevisiae deletion strains, locus YLR039C, strain RIC1, stronger effect = lower value 1.01 | S. cerevisiae deletion strains, locus YLR058C, strain SHM2, stronger effect = lower value 1.01 | S. cerevisiae deletion strains, locus YLR102C, strain apc9, stronger effect = lower value 1.01 | S. cerevisiae deletion strains, locus YLR113W, strain HOG1, stronger effect = lower value 0.988 | S. cerevisiae deletion strains, locus YLR221C, strain rsa3, stronger effect = lower value 1.01 | S. cerevisiae deletion strains, locus YLR258W, strain gsy2, stronger effect = lower value 1.01 | S. cerevisiae deletion strains, locus YLR262C, strain YPT6 (second series), stronger effect = lower value 1.02 | S. cerevisiae deletion strains, locus YLR262C, strain YPT6, stronger effect = lower value 1.01 | S. cerevisiae deletion strains, locus YLR268W, strain sec22, stronger effect = lower value 1.01 | S. cerevisiae deletion strains, locus YLR320W, strain mms22, stronger effect = lower value 1.02 | S. cerevisiae deletion strains, locus YLR330W, strain CHS5, stronger effect = lower value 1.01 | S. cerevisiae deletion strains, locus YLR342W, strain FKS1 (second series), stronger effect = lower value 1.06 | S. cerevisiae deletion strains, locus YLR342W, strain FKS1, stronger effect = lower value 1.01 | S. cerevisiae deletion strains, locus YLR357W, strain rsc2, stronger effect = lower value 1 | S. cerevisiae deletion strains, locus YLR370C, strain arc18, stronger effect = lower value 0.997 | S. cerevisiae deletion strains, locus YLR371W, strain rom2, stronger effect = lower value 1.01 | S. cerevisiae deletion strains, locus YLR384C, strain iki3, stronger effect = lower value 0.995 | S. cerevisiae deletion strains, locus YLR418C, strain cdc73, stronger effect = lower value 1.02 | S. cerevisiae deletion strains, locus YML016C, strain PPZ1, stronger effect = lower value 1 | S. cerevisiae deletion strains, locus YML032C, strain rad52, stronger effect = lower value 0.997 | S. cerevisiae deletion strains, locus YML120C, strain ndi1, stronger effect = lower value 0.994 | S. cerevisiae deletion strains, locus YML124C, strain tub3, stronger effect = lower value 1.01 | S. cerevisiae deletion strains, locus YMR058W, strain fet3, stronger effect = lower value 0.989 | S. cerevisiae deletion strains, locus YMR078C, strain ctf18, stronger effect = lower value 1.01 | S. cerevisiae deletion strains, locus YMR125W, strain sto1, stronger effect = lower value 0.973 | S. cerevisiae deletion strains, locus YMR129W, stronger effect = lower value 0.991 | S. cerevisiae deletion strains, locus YMR205C, strain PFK2, stronger effect = lower value 1.05 | S. cerevisiae deletion strains, locus YMR223W, strain ubp8, stronger effect = lower value 1.02 | S. cerevisiae deletion strains, locus YMR231W, strain pep5, stronger effect = lower value 0.998 | S. cerevisiae deletion strains, locus YMR263W, strain SAP30, stronger effect = lower value 0.995 | S. cerevisiae deletion strains, locus YMR307W, strain GAS1, stronger effect = lower value 1.01 | S. cerevisiae deletion strains, locus YNL067W, strain RPL9B, stronger effect = lower value 0.981 | S. cerevisiae deletion strains, locus YNL071W, strain lat1, stronger effect = lower value 0.994 | S. cerevisiae deletion strains, locus YNL128W, strain TEP1, stronger effect = lower value 1.03 | S. cerevisiae deletion strains, locus YNL183C, strain NPR1, stronger effect = lower value 0.958 | S. cerevisiae deletion strains, locus YNL209W, strain ssb2, stronger effect = lower value 1 | S. cerevisiae deletion strains, locus YNL233W, strain BNI4, stronger effect = lower value 0.978 | S. cerevisiae deletion strains, locus YNL248C, strain rpa49, stronger effect = lower value 0.96 | S. cerevisiae deletion strains, locus YNL250W, strain rad50, stronger effect = lower value 1.02 | S. cerevisiae deletion strains, locus YNL271C, strain bni1, stronger effect = lower value 1.01 | S. cerevisiae deletion strains, locus YNL298W, strain CLA4, stronger effect = lower value 1 | S. cerevisiae deletion strains, locus YNL307C, strain MCK1, stronger effect = lower value 1.02 | S. cerevisiae deletion strains, locus YNL322C, strain KRE1 (second series), stronger effect = lower value 0.992 | S. cerevisiae deletion strains, locus YNL322C, strain KRE1, stronger effect = lower value 0.999 | S. cerevisiae deletion strains, locus YNR049C, strain mso1, stronger effect = lower value 0.994 | S. cerevisiae deletion strains, locus YNR052C, strain pop2, stronger effect = lower value 1.01 | S. cerevisiae deletion strains, locus YOL006C, strain TOP1, stronger effect = lower value 0.966 | S. cerevisiae deletion strains, locus YOL012C, strain htz1 0.962 | S. cerevisiae deletion strains, locus YOL147C, strain pex11, stronger effect = lower value 1.01 | S. cerevisiae deletion strains, locus YOR001W, strain rrp6, stronger effect = lower value 0.971 | S. cerevisiae deletion strains, locus YOR061W, strain CKA2, stronger effect = lower value 1.01 | S. cerevisiae deletion strains, locus YOR069W, strain VPS5, stronger effect = lower value 1.01 | S. cerevisiae deletion strains, locus YOR070C, strain gyp1, stronger effect = lower value 1 | S. cerevisiae deletion strains, locus YOR080W, strain dia2, stronger effect = lower value 0.999 | S. cerevisiae deletion strains, locus YOR083W, strain WHI5, stronger effect = lower value 0.984 | S. cerevisiae deletion strains, locus YOR106W, strain vam3, stronger effect = lower value 1.01 | S. cerevisiae deletion strains, locus YOR136W, strain idh2, stronger effect = lower value 0.994 | S. cerevisiae deletion strains, locus YOR144C, strain elg1, stronger effect = lower value 1 | S. cerevisiae deletion strains, locus YOR184W, strain ser1, stronger effect = lower value 1.02 | S. cerevisiae deletion strains, locus YOR231W, strain MKK1, stronger effect = lower value 0.98 | S. cerevisiae deletion strains, locus YOR265W, strain rbl2, stronger effect = lower value 0.996 | S. cerevisiae deletion strains, locus YOR270C, strain vph1, stronger effect = lower value 0.994 | S. cerevisiae deletion strains, locus YOR290C, strain snf2, stronger effect = lower value 0.965 | S. cerevisiae deletion strains, locus YOR316C, strain cot1, stronger effect = lower value 1.01 | S. cerevisiae deletion strains, locus YPL051W, strain arl3, stronger effect = lower value 0.985 | S. cerevisiae deletion strains, locus YPL078C, strain atp4, stronger effect = lower value 0.968 | S. cerevisiae deletion strains, locus YPL106C, strain sse1, stronger effect = lower value 1 | S. cerevisiae deletion strains, locus YPL240C, strain hsp82, stronger effect = lower value 1.02 | S. cerevisiae deletion strains, locus YPL256C, strain CLN2, stronger effect = lower value 1.01 | S. cerevisiae deletion strains, locus YPR119W, strain clb2, stronger effect = lower value 1 | S. cerevisiae deletion strains, locus YPR141C, strain kar3, stronger effect = lower value 1 | S. cerevisiae deletion strains, locus YPR163C, strain tif3, stronger effect = lower value 1.01 | S. cerevisiae deletion strains, locus YPR167C, strain met16, stronger effect = lower value 1.01 | S. cerevisiae deletion strains, strain wtn01, stronger effect = lower value 1.02 | S. cerevisiae strains, strain wild type, stronger effect = lower value 0.996
